“And” between values parts separate entries of the source, which are not always exact repeats. Identical values can stand only once. Hit rate of the full screen: of about 16,000 compounds, about 5,100 (32%) were called active. Inconclusive results (about 25%) are left out. Calls come from the whole dose curve; as a rule, active = well fitted curve in the direction sought with a large enough effect; inconclusive = small, poorly fitted or top-dose-only effect, or effect the other way; inactive = no such curve, though single readings can be large or run the other way. This is one part of the list.
% is set by controls: 0 for no effect and ±100 for the full control effect.

In this test the target is Cytochrome P450 3A4 (Homo sapiens) (UniProt P08684). In words: Cytochrome panel assay with activity outcomes. The conditions noted are these: recombinant CYP, pro-luciferin dealkylation, luminescence, p450-cyp3a4; series mostly up to 57.1 µM; activity, negative = inhibition: at the top concentration.
Chain of Cytochrome P450 3A4 (Homo sapiens) (P08684 whole entry, looked up): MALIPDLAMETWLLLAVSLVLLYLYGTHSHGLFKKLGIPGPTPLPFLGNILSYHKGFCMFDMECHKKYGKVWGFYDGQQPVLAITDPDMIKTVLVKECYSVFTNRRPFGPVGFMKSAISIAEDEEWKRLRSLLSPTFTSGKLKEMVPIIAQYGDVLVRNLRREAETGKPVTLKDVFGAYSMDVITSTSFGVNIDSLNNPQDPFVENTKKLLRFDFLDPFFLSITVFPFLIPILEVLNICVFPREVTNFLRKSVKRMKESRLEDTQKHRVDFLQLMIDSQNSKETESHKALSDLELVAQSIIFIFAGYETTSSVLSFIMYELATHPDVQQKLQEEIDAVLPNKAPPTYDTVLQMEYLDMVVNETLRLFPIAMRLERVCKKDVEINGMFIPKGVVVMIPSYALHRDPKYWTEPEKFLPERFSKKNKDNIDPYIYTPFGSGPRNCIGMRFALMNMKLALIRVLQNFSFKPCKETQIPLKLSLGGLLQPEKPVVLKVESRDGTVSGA
`CCCN1CCC(=NNC(=O)c2ccc(Br)o2)CC1`: the “activity, negative = inhibition” value was 11.6% [at 2.29 µM] (inactive).

Regarding `C=CCCC(=O)Nc1nc(C)c(-c2csc(Nc3ccc(Cl)cc3)n2)s1`, the AC50 is 10 µM (active).

With `Cn1cccc1C(=O)N1CCC[C@@]2(CCN(C(c3ccccc3)c3ccccc3)C2)C1`, the AC50 is 12.6 µM (active).

Turning to `CC#CCCCC(=O)Nc1cc(OC)nc(OC)n1`, the AC50 is 14.1 µM (active).

Consider `CNc1nc(-c2ccccc2Cl)nc2ccccc12`, for which the AC50 is 25.1 µM (active).

Consider `CN(Cc1ccco1)c1cc(-c2cccc(NS(C)(=O)=O)c2)ncn1`, for which the AC50 is 15.8 µM (active).

Take `CN(CC(=O)O/N=C(\N)c1ccccn1)S(=O)(=O)c1ccccc1`: the “activity, negative = inhibition” value was 3.62% (inactive).

For `Cc1ccc(C)c(Nc2nc3nonc3nc2N2CCOCC2)c1`, the activity, negative = inhibition was -12.1% [at 2.29 µM] (inactive).

Consider `Oc1ccccc1C(Sc1nc2ccccc2s1)Sc1nc2ccccc2s1`, for which the activity, negative = inhibition was -6.59% [at 11.4 µM] (inactive).

Consider `CCOC(=O)c1[nH]c2cc3c(cc2c1NC(=O)CN1CCc2ccccc2C1)OCO3`, for which the AC50 was 0.708 µM (active).

With `CC(C)CO/N=C1/C[C@@H](O)[C@@H](O)[C@@H]2[C@@H]3C(=O)N([C@@H](C)c4ccccc4)C(=O)[C@H]3CC[C@@H]12`, the activity, negative = inhibition is -29.6% [at 11.4 µM] (inactive).

On to `N#Cc1c(NC(=O)C2CC(c3ccccc3Cl)=NO2)sc2c1CCC2` (centres undefined), for which the AC50 was 5.01 µM (active).

As for `CCn1c(SC)nnc1C1CCN(S(=O)(=O)c2ccc(OC)cc2)CC1`, the “activity, negative = inhibition” value is -23.7% (inactive).

For the compound `O=C(O)c1cscc1Cc1cccs1`, the activity, negative = inhibition is 17.7% [at 11.4 µM] (inactive).

On to `Cc1cc(C)cc(NC(=O)N2CCCC2C(=O)Nc2ccc(-n3cnnn3)c(C)c2)c1` (centres undefined), for which the AC50 is 5.01 µM (active).

Consider `Cc1cccc(NC(=O)C2(c3ccc([N+](=O)[O-])cc3)CCCC2)c1`, for which the activity, negative = inhibition is -2.71% [at 2.29 µM] (inactive).

Turning to `CC(C)CC(=O)O/N=C1\C(=O)N(c2ccccc2)c2ccccc21`, the activity, negative = inhibition is 18.9% [at 2.29 µM] (inactive).

`CCNc1ncc2nc(C)c(=O)n(C)c2n1`: the “activity, negative = inhibition” value was -19.3% (inactive).

`Cc1ccc(S(=O)(=O)N2CCC(C(=O)NCc3cccnc3)CC2)cc1`: the AC50 is 3.16 µM (active).

`COc1cccc(NC(=O)c2cc(-c3cccnc3)nc3c(Cl)cccc23)c1`: the AC50 is 2.24 µM (active).

`CCOC(=O)CCN1C(=O)[C@H]2[C@H]3[C@H](O)[C@H](O)C/C(=N/OCC(C)C)[C@H]3CC[C@@H]2C1=O`: the activity, negative = inhibition is -22.9% [at 11.4 µM] (inactive).

In the case of `Cc1noc(C)c1C(=O)N1CCC[C@@]2(CCN(C(=O)NC(C)C)C2)C1`, the “activity, negative = inhibition” value is -17.5% (inactive).

On to `Cc1cc(C)c2[nH]c(=O)c(CN(Cc3ccco3)C(=O)c3cccs3)cc2c1`, for which the AC50 was 2.82 µM (active).

Regarding `CS(=O)(=O)Nc1cccc(-c2ccc3ncnc(NCCN4CCOCC4)c3c2)c1`, the AC50 was 15.8 µM (active).

On to `Cc1ccc(C(=O)NCCNc2ccc(Cl)cc2[N+](=O)[O-])o1`, for which the AC50 is 6.31 µM (active).

For the compound `COc1ccc(C(C(=O)NC2CCCCC2)N(C(=O)CCCC(=O)Nc2ccccn2)c2ccc3c(c2)OCCO3)cc1` (centres undefined), the AC50 was 1.26 µM (active).

For the compound `Cc1ccc(C)c(-c2cc(C(=O)Nc3nccs3)c3ccccc3n2)c1`, the AC50 was 2.82 µM (active).

For `Cc1ccc(NC(=O)c2cc(NC(=O)CCCC(=O)O)ccc2Cl)cc1Cl`, the “activity, negative = inhibition” value is -16.3% (inactive).

On to `COc1cccc([C@H](O)Cn2cc(-c3ccc(CON=C(C)C)cc3)nn2)c1`, for which the activity, negative = inhibition was -19.8% [at 11.4 µM] (inactive).

`COc1ccc(C(=O)N/N=C2/SCC(=O)N2Cc2ccc3c(c2)OCO3)cc1OC`: the AC50 was 1.12 µM (active).

Take `CC(C)(C)NC(=O)CSC(=Nc1ccc(F)cc1)NC#N`: the activity, negative = inhibition is -11.3% [at 2.29 µM] (inactive).

As for `COC(=O)[C@@]1(Cc2ccc(F)cc2)[C@H]2c3cc(C(=O)N(C)C)n(Cc4ccc(C)o4)c3C[C@H]2CN1C(=O)c1ccccc1`, the AC50 was 2.51 µM (active).

For `CCn1c(SCc2ccc(C)cc2)nnc1-c1nn(-c2ccccc2)ccc1=O`, the AC50 is 8.91 µM (active).

As to `Cn1c(=O)c2[nH]c(/N=N\N3CCN(CCO)CC3)nc2n(C)c1=O`, the activity, negative = inhibition was -17% [at 11.4 µM] (inactive).

Turning to `COc1ccccc1CNc1ncncc1-c1ccc2c(c1)OCO2`, the AC50 is 0.2 µM (active).

Turning to `Cc1ccc(C)c(NC(=O)C2C3CCCC2C3c2ccccc2)c1` (centres undefined), the “activity, negative = inhibition” value was 17.3% (inactive).

For the compound `CCC/C=C(\CCC)C(NC(=O)c1ccccc1)c1ccccc1` (centres undefined), the AC50 is 10 µM (active).

Take `O=[N+]([O-])c1ccc(/C=N/N/C(=N/c2ccccn2)c2ccccn2)cc1`: the “activity, negative = inhibition” value was -22.7% (inactive).

Turning to `Clc1cnccn1`, the activity, negative = inhibition was 1.91% [at 25.6 µM] (inactive).

Take `N#CCSc1nc2cc(C(=O)N3CCCC3)ccc2c(=O)n1Cc1ccccc1`: the AC50 is 12.6 µM (active).

Take `COc1ccc(-n2c(=O)c(-c3cccs3)nc3cnc(N4CCNCC4)nc32)cc1`: the AC50 is 15.8 µM (active).

As to `Cc1ccc(C(=O)N/N=C/c2ccc(S(=O)(=O)O)o2)c(Cl)c1`, the “activity, negative = inhibition” value was 8.51% (inactive).

In the case of `O=C1Nc2ccccc2Nc2ncccc21`, the “activity, negative = inhibition” value is 16% (inactive).

As to `COn1c(SCc2cccc(Cl)c2)nc2ccccc2c1=O`, the “activity, negative = inhibition” value is -25.3% (inactive).

Turning to `O=C1C2=CC[C@@H]3C(=O)N(c4ccc(F)cc4F)C(=O)[C@H]3[C@H]2[C@H](O)[C@H]2O[C@H]12`, the activity, negative = inhibition was -21.3% [at 11.4 µM] (inactive).

With `C[N+]1(CCC[N+]2(C)C[C@H]3[C@H](C2)[C@H]2C=C[C@@H]3CC2)CCOCC1` (some centres undefined), the activity, negative = inhibition was 31.7% [at 11.4 µM] (inactive).

With `Cc1noc(C)c1-c1nc(NC2CCNCC2)c2ccccc2n1`, the “activity, negative = inhibition” value was -11.4% (inactive).

In the case of `C=CCn1c(C(C)NC(=O)c2ccccc2)n[nH]c1=S` (centres undefined), the activity, negative = inhibition is -3.87% [at 11.4 µM] (inactive).

For the compound `CC[C@@]1([N+](=O)[O-])C[C@H]2C=C[C@@H]1C2`, the activity, negative = inhibition is -4.49% [at 11.4 µM] (inactive).

On to `O=C(NCCc1ccccc1)N1c2ccccc2Sc2ccccc21`, for which the AC50 is 14.1 µM (active).

With `COCCNc1nc(-c2ccccc2Cl)nc2ccccc12`, the AC50 was 12.6 µM (active).

Take `CCCS(=O)(=O)N1CCCC(C(=O)NCCN2CCOCC2)C1` (centres undefined): the activity, negative = inhibition is 0.644% [at 11.4 µM] (inactive).

With `CCCCC1(C)Nc2ccccc2-c2nc3ccccc3n21` (centres undefined), the AC50 was 7.08 µM (active).

On to `CCOC(=O)C(=CNc1cccc(C)c1C)C(=O)OCC`, for which the AC50 was 15.8 µM (active).

For `CC[C@H]1CN(C)[C@H]2Cc3c([nH]c4ccccc34)C(=O)C[C@H]1[C@H]2C(=O)OC`, the “activity, negative = inhibition” value is -21.4% [at 11.4 µM] (inactive).

For the compound `OC[C@H]1NC[C@H](O)[C@@H](O)[C@H]1O`, the “activity, negative = inhibition” value was -7.16% (inactive).

Regarding `COc1ccc(-c2nc(NC(=O)c3ccccc3)sc2-c2ccc([N+](=O)[O-])cc2)cc1`, the activity, negative = inhibition is 12.5% [at 2.29 µM] (inactive).

For `COc1ccc(COC2OC[C@]3(C)[C@H]4C5=C(CN3C(=O)OC(C)(C)C)[C@H](C)C(CO)C(CO)C5CC[C@@H]24)cc1` (some centres undefined), the AC50 was 7.94 µM (active).

Consider `O=[N+]([O-])c1ccc2c(c1)S(=O)c1ccccc1-2` (centres undefined), for which the activity, negative = inhibition is -11.3% [at 11.4 µM] (inactive).

Take `COC(=O)C1=C(CSc2nncn2C)NC(=O)NC1c1ccc(F)cc1` (centres undefined): the “activity, negative = inhibition” value was -6.15% (inactive).

With `O=[N+]([O-])c1cccc2c(Br)[nH]nc12`, the AC50 was 12.6 µM (active).

Take `O=C(Nc1nc(-c2ccccc2)cs1)c1cccc([N+](=O)[O-])c1`: the AC50 is 10 µM (active).

`O=C(CSc1nc2ccccc2s1)Nc1nccs1`: the AC50 was 10 µM (active).

As to `COc1cc2c(c(O)c1OC)C(=O)C(OC)CCC2` (centres undefined), the “activity, negative = inhibition” value is -10.9% (inactive).

In the case of `Cc1ccc(S(=O)(=O)c2nc(S(=O)(=O)c3ccc(C)cc3)c(NCc3ccco3)s2)cc1`, the AC50 was 3.55 µM (active).

As for `CCN1CCCCC(=N/O)/C(=N/O)CCCC1`, the activity, negative = inhibition is -9.74% [at 11.4 µM] (inactive).

Turning to `O=c1n(-c2ccccc2)c(=O)n2n1CC[C@H]1/C(=N\OC[C@@H](O)COCc3ccco3)[C@H]3O[C@@H]3[C@@H](O)[C@@H]12`, the activity, negative = inhibition was -24.1% [at 11.4 µM] (inactive) and -23% [at 11.4 µM] (inactive).

In the case of `C#CCCCO/N=C1/C[C@@H](O)[C@@H](O)[C@@H]2[C@H]3C(=O)N(c4ccc(F)cc4F)C(=O)[C@@H]3CC[C@@H]12`, the AC50 is 3.16 µM (active).

In the case of `C[C@H](CO)NC(=O)[C@H](C)[C@@H]1C[C@@]1(C)[C@@H](NC(=O)OCc1ccccc1)c1ccccc1`, the AC50 is 5.01 µM (active).
